Over roughly 110,000 compounds, “z-score” has its median near -0.1; the highest 2% begin near 2. Only a selection was taken, and the highest values are over-represented in it overall. The source made the active and inactive calls.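 Rule for the calls: active = z-score in the third read window above 3 or below -3; inactive = the rest.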
Target: Metabotropic glutamate receptor 8 (Rattus norvegicus) (UniProt P70579)
Assay: mGluR8 Gi/Go-coupled signaling modulation – cell-based, rat, thallium flux, HTS, primary screen (AID 488969)
Conditions: HEK293 rat mGluR8, GIRK (G protein-gated inwardly rectifying potassium channel) thallium flux, FluoZin2; at 10 µM; stronger effect = higher value; submaximal glutamate (EC20) added with thallium

Sequence of Metabotropic glutamate receptor 8 (Rattus norvegicus) (P70579 whole entry, looked up): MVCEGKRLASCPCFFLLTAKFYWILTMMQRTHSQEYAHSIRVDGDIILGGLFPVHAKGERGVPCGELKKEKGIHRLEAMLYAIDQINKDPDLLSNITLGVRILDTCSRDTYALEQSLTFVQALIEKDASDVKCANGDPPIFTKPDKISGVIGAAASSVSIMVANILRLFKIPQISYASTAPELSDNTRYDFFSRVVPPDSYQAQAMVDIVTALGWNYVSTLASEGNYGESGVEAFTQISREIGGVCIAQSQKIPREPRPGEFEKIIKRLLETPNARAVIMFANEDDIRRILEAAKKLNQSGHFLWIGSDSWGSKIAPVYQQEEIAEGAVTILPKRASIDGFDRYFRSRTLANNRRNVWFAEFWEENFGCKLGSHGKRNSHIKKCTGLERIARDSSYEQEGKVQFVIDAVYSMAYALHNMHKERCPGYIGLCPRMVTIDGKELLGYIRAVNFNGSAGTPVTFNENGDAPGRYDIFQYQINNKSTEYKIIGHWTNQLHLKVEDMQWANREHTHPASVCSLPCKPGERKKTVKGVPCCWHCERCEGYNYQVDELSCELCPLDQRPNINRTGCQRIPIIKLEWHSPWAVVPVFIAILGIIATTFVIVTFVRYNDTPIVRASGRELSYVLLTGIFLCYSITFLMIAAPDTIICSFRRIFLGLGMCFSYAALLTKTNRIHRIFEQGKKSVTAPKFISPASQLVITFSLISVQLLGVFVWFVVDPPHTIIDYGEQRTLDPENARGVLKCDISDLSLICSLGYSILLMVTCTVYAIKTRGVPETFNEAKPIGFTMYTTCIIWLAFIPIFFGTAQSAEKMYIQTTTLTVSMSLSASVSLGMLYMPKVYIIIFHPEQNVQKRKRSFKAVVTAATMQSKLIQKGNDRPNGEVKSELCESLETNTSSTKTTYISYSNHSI

Row | Compound | z-score
1 | CC1CCN(c2oc(-c3cccc4ccccc34)nc2C#N)CC1 | 0.305
2 | COc1cccc(/C=c2\s/c(=C/C(=O)c3ccc(C)cc3)[nH]c2=O)c1OC | 1.51
3 | CCOC(=O)c1c(N)sc(C(O)(C(F)(F)F)C(F)(F)F)c1-c1ccc(OC)cc1OC | -1.15
4 | CCCCOP(=O)(OCCCC)C(O)c1ccc(Br)cc1 (stereo not given) | -0.269
5 | CCCCc1ccc(-c2nc(N)n[nH]2)cc1 | 2.99
6 | O=c1c2ccccc2[nH]c(=S)n1CCCN1CCN(C2CCCCC2)CC1 | 10.2 (active)
7 | CCCc1nc2sc3c(=O)n(N)cnc3c2c2c1CCCC2 | -0.191
8 | CN1CCN(CCCNC(=O)c2ccc(CSCc3cccc(Cl)c3)o2)CC1 | 1.35
9 | CCCC(=O)NC(=S)NNC(=O)c1ccc([N+](=O)[O-])cc1 | -0.394
10 | CCOC(=O)c1cc(-c2ccc(OC(F)F)cc2)nc2nc(SC)[nH]c(=O)c12 | -0.208
11 | O=C(Nc1nnc(-c2ccccc2)o1)c1cccc(N2C(=O)CCC2=O)c1 | -0.326
12 | CC(C)(C)c1ccc(C(=O)NC(=S)NCC2CCCO2)cc1 (stereo not given) | 1.62
13 | CCCn1cc(NC(=O)c2cc(-c3ccccc3)on2)cn1 | 13 (active)
14 | CC(C)NC(=S)N=Nc1c(O)[nH]c2ccc(C(C)C)cc12 | 0.589
15 | CCOc1ccc2c(c1)c(C(C)=O)c(C)n2-c1ccccc1 | -1.1
16 | COc1cccc(NC(=O)COC(=O)c2c3c(nc4ccccc24)CCC(C)C3)c1 (stereo not given) | -0.604
17 | CC1CCN(S(=O)(=O)c2ccc3c(c2)oc(=O)n3CC(=O)N2c3ccccc3CC2C)CC1 (stereo not given) | 0.0729
18 | COc1ccc(CCC(=O)NCc2cn3ccsc3n2)cc1 | 0.0209
19 | Cc1ccc2c(Cn3cc(C(F)(F)F)cc(Cl)c3=O)cc(=O)oc2c1 | -0.249
20 | CC(/C=N/NC(=O)c1nn(C)c(C)c1Br)=C\c1ccccc1 | -0.0235
21 | O=[N+]([O-])c1cccnc1N1CCC(c2cc(-c3cccc(C(F)(F)F)c3)n[nH]2)CC1 | -0.378
22 | Cc1ccc(N=Nc2c(N)[nH]n3c(=O)c4c(nc23)CCCC4)cc1 | -0.696

Row | Compound | z-score
23 | CSc1ccc(Cc2ccc(Cl)cc2Cl)nn1 | -0.154
24 | O=C(CN1CCCC1)N1c2ccccc2Sc2ccccc21 | -0.191
25 | CCN(c1c(C)n(C)n(-c2ccccc2)c1=O)S(C)(=O)=O | 0.17
26 | CSc1nc(Sc2ccc(Cl)cc2)c2ccccc2n1 | 0.0499
27 | CCOC(=O)Nc1cccc(NC(=O)c2cc(OC)cc(OC)c2)c1 | -0.454
28 | CC(C)OC(=O)c1c2nc3ccccc3nc2n2c1[nH]c(=O)c1ccccc12 | 16.9 (active)
29 | CC1CN(C(=O)C2CC2)C(C)CN1C(=O)C1CC1 (stereo not given) | 0.00492
30 | NS(=O)(=O)c1ccc2nc(NC(=O)C3CCCO3)sc2c1 (stereo not given) | 2.74
31 | O=C(Nc1nnc(-c2ccccc2Cl)o1)c1ccc(S(=O)(=O)N2CCCCCC2)cc1 | 13.1 (active)
32 | O=C(Nc1nc2ccccc2s1)c1cc(-c2ccccc2)nn1-c1ccccc1 | 1.18
33 | O=C(Nn1c(SCc2ccccc2F)nc2ccsc2c1=O)c1ccccc1 | -0.0125
34 | COc1ccc(C2C3=C(CC(C)(C)CC3=O)Oc3ncn(Cc4ccccc4)c(=N)c32)cc1 (stereo not given) | 2.84
35 | CC(C)Oc1cccc(C(=O)NC(=S)Nc2cccc(C(F)(F)F)c2)c1 | 0.755
36 | O=C(O)CC1C(=O)NCCN1Cc1ccc(F)c(F)c1 (stereo not given) | -0.183
37 | COc1cccc2cc(C(=O)n3ccc(C)n3)c(=O)oc12 | -1.33
38 | Cc1cccc(-n2c(C)nc3c(cnn3-c3ccc(F)cc3)c2=O)c1 | 1.02
39 | N#Cc1ccccc1NC(=O)COC(=O)CSc1nc2ccccc2o1 | -2.27
40 | CN(C)CCCNc1ncnc2c1cnn2-c1ccccc1 | 0.0262
41 | O=C(CSc1nc(O)cc(=O)n1-c1ccccc1)N1CCCCC1 | 4.46 (active)
42 | O=C1NC(=O)C(=C2CCCCCC2)S1 | 0.367
43 | O=C(NC1(C(F)(F)F)N=C2SCCN2C1=O)c1ccccc1 (stereo not given) | -0.628
44 | Cc1ccc(OCc2nnc(SCC(=O)N3CCc4ccccc43)n2C)cc1 | -0.358

Row | Compound | z-score
45 | CCNC(=S)N/N=C/c1c(Cl)cccc1Cl | 5.15 (active)
46 | O=C(Cc1ccc(Cl)cc1)Nc1cccc(S(=O)(=O)Nc2ccccc2F)c1 | 0.371
47 | CCn1c(O)c(N=NC(=O)CNC(=O)c2ccco2)c2ccccc21 | -0.152
48 | CC(=O)NC1(C(F)(F)F)C(=O)NC(C)=C1C#N (stereo not given) | -1.29
49 | Cn1c(CNC(=O)c2ccc(Cl)cc2)nnc1SCC(=O)Nc1sc2c(c1C#N)CCCC2 | 0.356
50 | CC(C)C(NC(=O)c1ccccc1NC(=O)c1ccco1)C(=O)O (stereo not given) | -0.744
51 | Cc1cc(C)nc(N=Nc2c(O)n(Cc3ccc(Cl)cc3)c3ccccc23)n1 | 0.0163
52 | Cc1cccc(C(=O)Nc2nnc(-c3ccco3)o2)c1 | 0.11
53 | COc1ccc(-c2cc(-c3ccccc3)c(C#N)c(SCC(=O)Nc3ncc(C)s3)n2)cc1 | -0.161
54 | Cc1ccc(S(=O)(=O)/N=S(/C)c2ccccc2)cc1 (stereo not given) | 0.693
55 | CC(C)(C)c1nnc(N/N=C/c2ccccc2O)n(N)c1=O | -0.149
56 | COc1ccc(C(C)=O)cc1COC(=O)Cc1n[nH]c(=O)c2ccccc12 | -0.504
57 | COc1cc(C(=O)NCC(=O)N/N=C/c2cccs2)cc(OC)c1OC | -0.174
58 | CCCNC(=O)COC(=O)c1cc(SC)ccc1Cl | 0.561
59 | CCOC(=O)C1=C(C)N=C2SC(C)C(=O)N2C1c1ccc(OCC)c(OCC)c1 (stereo not given) | 0.125
60 | COc1ccc(NC(=O)c2cccs2)cc1 | 0.303
61 | O=C(N1CCOCC1)C12CC3CC(C1)CC(C(=O)N1CCOCC1)(C3)C2 | 0.153
62 | CCCCN(CCCC)S(=O)(=O)c1ccc2[nH]c(=O)[nH]c2c1 | -0.144
63 | COc1c(C)cccc1C(=O)Nc1cc(-c2nn3c(C)nnc3s2)ccc1C | -1.6
64 | COCCNC(=O)c1cc(-c2ccc3c(c2)OCO3)on1 | 0.152
65 | COC(=O)Nc1nc(C)c(C(=O)N(C)C)s1 | 4.58 (active)
66 | CCCCCCn1cnc2c(c1=O)c1nc3ccccc3nc1n2Cc1cccs1 | -1.43

Row | Compound | z-score
67 | Cc1sc(NC(=O)CSc2nnc(-c3ccc(F)cc3)o2)c(C#N)c1C | -0.213
68 | COc1ccc(OC)c(NC(=O)CSc2nc3c(c(=O)n(C)c(=O)n3C)n2C)c1 | -1.15
69 | Cc1ccccc1NC(=O)NCC1CCCO1 (stereo not given) | 0.73
70 | C/C(=N/NC(=O)OC(C)(C)C)c1ccco1 | -0.124
71 | COC(=O)CC(NC(=O)c1ccc(C)cc1)c1ccccc1 (stereo not given) | -0.129
72 | O=C(CC1Nc2ccccc2NC1=O)NCCc1ccccc1 (stereo not given) | -0.0324
73 | CCc1cc(C(c2ccc(OC)c(OC)c2)N2CCOCC2)c(NC(=O)c2ccccc2)s1 (stereo not given) | -0.47
74 | O=C(NNc1nc2ccccc2nc1C(F)(F)F)c1ccccc1 | 2.44
75 | CCN1CCCC1CNC(=O)CSCc1nc(-c2ccccc2C)oc1C (stereo not given) | 4.01 (active)
76 | Fc1ccc2nc(Nc3nc4c(F)cc(F)cc4s3)sc2c1 | 6.16 (active)
77 | CCOC(=O)c1c(-c2ccccc2)oc2ccc(O)c(CN(C)C)c12 | -0.204
78 | O=C(CSc1nc(C2CC2)nc2ccccc12)NCc1ccc2c(c1)OCO2 | -0.21
79 | Oc1oc(-c2ccccc2)nc1/C=N/c1nccs1 | 1.54
80 | O=C(Nc1nnc(-c2ccc3c(c2)CCCC3)o1)C1COc2ccccc2O1 (stereo not given) | 7.22 (active)
81 | O=C(Cc1csc(Nc2nc(=S)[nH]c3ccccc23)n1)NCc1ccccc1Cl | 3.83 (active)
82 | N#Cc1c(-c2ccncc2)c2c([nH]c1=S)CCCC2 | -0.164
83 | CCCc1cc(=O)[nH]c(SCC(=O)NC(=O)OCC)n1 | -0.0127
84 | CCSc1nc(N)c(C#N)c(-c2ccco2)c1C#N | -0.377
85 | CCOC(=O)c1cccc(NS(=O)(=O)c2c(C)[nH]c(=O)[nH]c2=O)c1 | -0.0134
86 | Cc1cc(O)c(C(C[N+](=O)[O-])c2ccc(Cl)cc2)c(=O)o1 (stereo not given) | 0.103
87 | CN(C)S(=O)(=O)c1cccc(NC(=S)Nc2cc(Cl)cc(Cl)c2)c1 | 8 (active)
88 | COc1ccc(-n2c(C)cc(C(=O)CN3C(=O)c4ccccc4C3=O)c2C)cc1 | 0.595

Row | Compound | z-score
89 | O=C(Cc1ccccc1)N/N=C/c1cc(Br)c(Br)o1 | -0.248
90 | Cc1noc(C)c1S(=O)(=O)N1CCC(C(=O)N2CCN(C(=O)c3ccco3)CC2)CC1 | -0.53
91 | CCNC(=S)NNC(=O)c1ccc(OC(F)F)cc1 | -0.194
92 | Nc1nc(Nc2ccccc2)nc(NCc2ccco2)c1[N+](=O)[O-] | 4.24 (active)
93 | O/N=C/c1cn(-c2ccccc2)nc1-c1ccc2c(c1)OCCO2 | -0.458
94 | COc1ccc(NC(=O)CSc2nc(N)c3cc4c(nc3n2)CCCC4)cc1 | -0.916
95 | CC(C)CC(=O)Nc1cccc2c1C(=O)N(c1ccccc1)C2=O | -3.2 (active)
96 | CC(Oc1ccc(Cl)cc1Cl)C(=O)NN=C1CCN(C)CC1 (stereo not given) | -0.0448
97 | O=C(NC(=S)Nc1ccc(N2CCCCC2)c(Cl)c1)c1cccs1 | 8.72 (active)
98 | O=c1[nH][nH]c(-c2ccccc2)c1C=Nc1ccccc1 | -0.278
99 | O=C(CN1C(=O)COc2ccccc21)NCCCN1CCc2ccccc2C1 | 0.383
100 | CN1CCc2c(sc(N)c2C(N)=O)C1 | -0.167
101 | CC1CC(C)(C)CC2(C1)NC(=O)N(CC(=O)NCC(c1ccco1)N1CCCCC1)C2=O (stereo not given) | 0.771
102 | C/C(=N\Nc1cc(-c2ccccc2)nc(-c2ccc(Br)cc2)n1)c1cccc(N)c1 | -0.0597
103 | CCc1ccc(NC(=O)CSc2nc3n[nH]c(C)c3c(=N)n2-c2cccc(OC)c2)cc1 | 0.339
104 | Cc1ccc(/C=C2/NC(=O)N(Cc3ccccc3)C2=O)s1 | -0.0544
105 | COc1ccc(OC)c(NC(=O)CSc2ncccn2)c1 | -0.134
106 | Cc1cccc(NC(=O)c2ccoc2C)n1 | 2.35
107 | COc1ccc(C)cc1S(=O)(=O)N(C)CC(=O)NC1CCCC1 | -0.639
108 | O=C(NC(=S)Nc1cccc(Cl)c1N1CCCC1)c1ccc(-c2cccc([N+](=O)[O-])c2)o1 | 4.93 (active)
109 | Cc1cc(C)nc(-n2nc(C)cc2Nc2ccccc2)n1 | -0.115
110 | O=C1CN=C(Nc2cccc(C(F)(F)F)c2)N1C1CCCC1 | -2.95
